From publication PMC3218832 come the findings set out here.

Targets include RELARELA (p65 homodimer) (Homo sapiens, UniProt Q04206 1-307); p50p50 homodimer (Homo sapiens, UniProt P19838 7-356); RELB subunit;p50 subunit (Homo sapiens;Homo sapiens, UniProt Q01201;P19838 120-401;7-356).
Assay in all cases: protein binding microarray; high values mean tight binding
Common to all, as to settings: dsDNA, one strand shown

For another experiment, the target named is T1, p52p52 homodimer (Homo sapiens, UniProt Q00653 4-332).
T1 sequence: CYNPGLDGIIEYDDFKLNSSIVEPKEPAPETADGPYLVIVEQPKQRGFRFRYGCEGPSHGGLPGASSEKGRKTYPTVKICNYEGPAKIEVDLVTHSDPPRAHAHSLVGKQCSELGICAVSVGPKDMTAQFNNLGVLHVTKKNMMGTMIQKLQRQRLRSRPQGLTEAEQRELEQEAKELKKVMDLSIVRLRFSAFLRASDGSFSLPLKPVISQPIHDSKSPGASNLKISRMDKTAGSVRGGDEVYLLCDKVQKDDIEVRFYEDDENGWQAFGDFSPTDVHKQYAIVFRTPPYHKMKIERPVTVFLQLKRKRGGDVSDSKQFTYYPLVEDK

Experiment [1] addresses RELA (p65) subunit of heterodimer;p50 subunit (Homo sapiens;Homo sapiens, UniProt Q04206;P19838 1-307;7-356).
Experiment [2] has as its target RELA (p65) subunit of heterodimer;p52 subunit (Homo sapiens;Homo sapiens, UniProt Q04206;Q00653 1-307;4-332).
The target of another experiment is T2, RELB subunit;p52 subunit (Homo sapiens;Homo sapiens, UniProt Q01201;Q00653 120-401;4-332).
T2 sequence 1: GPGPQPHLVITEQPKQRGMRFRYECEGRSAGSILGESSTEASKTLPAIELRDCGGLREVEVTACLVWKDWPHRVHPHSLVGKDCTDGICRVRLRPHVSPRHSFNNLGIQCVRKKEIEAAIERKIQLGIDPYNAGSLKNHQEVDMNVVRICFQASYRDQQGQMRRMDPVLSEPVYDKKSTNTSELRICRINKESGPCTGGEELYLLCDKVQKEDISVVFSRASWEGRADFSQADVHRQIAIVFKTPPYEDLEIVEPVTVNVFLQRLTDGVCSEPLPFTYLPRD
T2 sequence 2: T1 sequence

Experiment [3] addresses C-Rel subunit;p50 subunit (Homo sapiens;Homo sapiens, UniProt Q04864;P19838 1-285;7-356).
Experiment [4] addresses T3, C-Rel subunit;p52 subunit (Homo sapiens;Homo sapiens, UniProt Q04864;Q00653 1-285;4-332).
T3 sequence 1: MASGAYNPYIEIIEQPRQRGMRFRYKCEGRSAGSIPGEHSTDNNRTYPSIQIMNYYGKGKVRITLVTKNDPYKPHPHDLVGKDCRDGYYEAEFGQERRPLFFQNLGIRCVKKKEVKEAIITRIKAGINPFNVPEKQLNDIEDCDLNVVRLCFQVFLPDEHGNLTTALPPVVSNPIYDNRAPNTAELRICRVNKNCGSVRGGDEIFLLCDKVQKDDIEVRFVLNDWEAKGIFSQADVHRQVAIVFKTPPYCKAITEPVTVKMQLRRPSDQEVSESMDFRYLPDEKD
T3 sequence 2: T1 sequence

p50p50 homodimer, sequence (P19838 7-356): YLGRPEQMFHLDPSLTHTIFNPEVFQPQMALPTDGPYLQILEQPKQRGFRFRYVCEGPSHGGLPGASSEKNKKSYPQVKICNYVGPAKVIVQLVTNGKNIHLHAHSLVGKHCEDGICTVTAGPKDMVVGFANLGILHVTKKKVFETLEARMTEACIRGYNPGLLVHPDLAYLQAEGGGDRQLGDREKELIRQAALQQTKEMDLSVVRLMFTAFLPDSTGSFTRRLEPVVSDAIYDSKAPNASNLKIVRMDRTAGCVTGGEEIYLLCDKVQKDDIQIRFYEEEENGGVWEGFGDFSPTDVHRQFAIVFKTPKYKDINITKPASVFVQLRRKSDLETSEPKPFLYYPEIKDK
RELA (p65) subunit of heterodimer;p50 subunit, sequence (Q04206 1-307, chain 1 of 2): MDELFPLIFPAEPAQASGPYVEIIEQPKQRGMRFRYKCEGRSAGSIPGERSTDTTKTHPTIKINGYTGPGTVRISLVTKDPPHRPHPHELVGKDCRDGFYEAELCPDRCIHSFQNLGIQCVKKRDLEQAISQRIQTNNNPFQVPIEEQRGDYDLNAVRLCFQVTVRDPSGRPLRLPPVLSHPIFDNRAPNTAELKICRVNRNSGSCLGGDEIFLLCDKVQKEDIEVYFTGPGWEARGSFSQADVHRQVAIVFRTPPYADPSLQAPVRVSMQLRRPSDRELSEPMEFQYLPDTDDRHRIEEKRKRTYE
RELA (p65) subunit of heterodimer;p50 subunit, sequence (P19838 7-356, chain 2 of 2): as the sequence (P19838 7-356) above
RELARELA (p65 homodimer), sequence (Q04206 1-307): as the sequence (Q04206 1-307, chain 1 of 2) above

On to AGAAGTCCCCC, for which the binding signal came out at 0.863 z-score in the experiment with RELARELA (p65 homodimer); 1.4 z-score with p50p50 homodimer; 1.58 z-score with p52p52 homodimer; 1.97 z-score in experiment [1]; 1.75 z-score in experiment [2]; 2.05 z-score in the experiment with RELB subunit;p50 subunit. In addition, the binding signal in the experiment with RELB subunit;p52 subunit turned out to be 2.01 z-score; in experiment [3], 1.53 z-score; in experiment [4], 1.63 z-score.

For CAGAAGTCCCT, the binding signal with RELARELA (p65 homodimer) worked out at 0.471 z-score; in the experiment with p50p50 homodimer, 1.51 z-score; in the experiment with p52p52 homodimer it was 1.62 z-score; in [1], 1.88 z-score; in experiment [2], 1.35 z-score; with RELB subunit;p50 subunit, 2.02 z-score. In addition, the figures for the binding signal (with RELB subunit;p52 subunit; in [3]; in experiment [4]) were 1.86 z-score, 1.39 z-score and 0.987 z-score, respectively.

Turning to GAATGAGCCCT, the binding signal in the experiment with RELARELA (p65 homodimer) was -1.06 z-score; with p50p50 homodimer it was -1.39 z-score; in the experiment with p52p52 homodimer, -0.606 z-score; in [1], -0.778 z-score; in experiment [2] it was -0.989 z-score; with RELB subunit;p50 subunit, -1.17 z-score. Moreover, the binding signal with RELB subunit;p52 subunit was -0.969 z-score; in experiment [3], -1.55 z-score; in experiment [4] it was -1.02 z-score.

Consider AGGTTGCTCCC, for which the binding signal was -0.396 z-score in the experiment with RELARELA (p65 homodimer); -0.987 z-score with p50p50 homodimer; -0.528 z-score in the experiment with p52p52 homodimer; -0.584 z-score in experiment [1]; -0.648 z-score in [2]; -0.569 z-score in the experiment with RELB subunit;p50 subunit. The binding signal with RELB subunit;p52 subunit is -0.67 z-score; in experiment [3], -0.696 z-score; in experiment [4], -0.587 z-score.

With AAAAAGGTCCC, the binding signal with RELARELA (p65 homodimer) amounted to 0.243 z-score; with p50p50 homodimer, 0.679 z-score; with p52p52 homodimer, 0.569 z-score; in experiment [1], 0.331 z-score; in experiment [2] it was 0.184 z-score; with RELB subunit;p50 subunit it was 0.63 z-score. Further, the binding signal was determined as 0.428 z-score with RELB subunit;p52 subunit, 0.216 z-score in experiment [3] and 0.157 z-score in experiment [4].

Regarding AGAGGCCTCCT, the binding signal in the experiment with RELARELA (p65 homodimer) is -0.539 z-score; in the experiment with p50p50 homodimer, -1.92 z-score; in the experiment with p52p52 homodimer, -0.785 z-score; in experiment [1] it was -1.08 z-score; in [2] it was -1.07 z-score; in the experiment with RELB subunit;p50 subunit, -1.08 z-score. The binding signal in the experiment with RELB subunit;p52 subunit is -0.973 z-score; in experiment [3], -1.66 z-score; in experiment [4], -0.937 z-score.

CGGGGACCCCT: the binding signal is -0.0408 z-score with RELARELA (p65 homodimer); 0.724 z-score with p50p50 homodimer; 0.639 z-score with p52p52 homodimer; 0.43 z-score in [1]; 0.693 z-score in experiment [2]; 0.578 z-score in the experiment with RELB subunit;p50 subunit. For the same sequence, the binding signal with RELB subunit;p52 subunit is 0.906 z-score; in [3], 0.478 z-score; in experiment [4], -0.0336 z-score.

For the sequence CAAGTTGTCCC, the binding signal in the experiment with RELARELA (p65 homodimer) was 0.644 z-score; with p50p50 homodimer, 0.614 z-score; in the experiment with p52p52 homodimer, 0.469 z-score; in [1], 0.421 z-score; in experiment [2], 0.267 z-score; in the experiment with RELB subunit;p50 subunit, 0.826 z-score. The binding signal worked out at 0.446 z-score in the experiment with RELB subunit;p52 subunit, 0.778 z-score in experiment [3] and 0.251 z-score in experiment [4].

As to GGGTTATCCCC, the binding signal was found to be 2.08 z-score with RELARELA (p65 homodimer); 0.73 z-score in the experiment with p50p50 homodimer; 3.22 z-score with p52p52 homodimer; 1.96 z-score in experiment [1]; 2.63 z-score in [2]; 1.91 z-score in the experiment with RELB subunit;p50 subunit. Also, the binding signal with RELB subunit;p52 subunit is 2.13 z-score; in experiment [3] it was 1.6 z-score; in [4], 2.55 z-score.

Regarding GGAAAGATCCT, the binding signal with RELARELA (p65 homodimer) is -0.0836 z-score; with p50p50 homodimer, -1.25 z-score; with p52p52 homodimer it was -0.674 z-score; in [1], -0.749 z-score; in experiment [2], -0.654 z-score; with RELB subunit;p50 subunit it was -0.932 z-score. The binding signal with RELB subunit;p52 subunit was -0.789 z-score; in experiment [3], -0.978 z-score; in [4], -0.449 z-score.

As to GGATGACTCCC, the binding signal in the experiment with RELARELA (p65 homodimer) is -0.304 z-score; with p50p50 homodimer, -0.794 z-score; in the experiment with p52p52 homodimer, -0.473 z-score; in experiment [1] it was -0.49 z-score; in [2] it was -0.701 z-score; with RELB subunit;p50 subunit it was -0.618 z-score. For the same sequence, the binding signal with RELB subunit;p52 subunit was -0.826 z-score; in experiment [3], -0.932 z-score; in experiment [4], -0.692 z-score.

On to AGGTAGCTCCT, for which the binding signal is -0.716 z-score with RELARELA (p65 homodimer); -0.916 z-score with p50p50 homodimer; -0.638 z-score with p52p52 homodimer; -0.909 z-score in [1]; -0.901 z-score in experiment [2]; -0.802 z-score in the experiment with RELB subunit;p50 subunit. Moreover, the binding signal was -0.975 z-score with RELB subunit;p52 subunit, -1.36 z-score in experiment [3] and -0.889 z-score in experiment [4].

Regarding GAAGAAATCCC, the binding signal with RELARELA (p65 homodimer) is 1.23 z-score; in the experiment with p50p50 homodimer it was 0.872 z-score; with p52p52 homodimer, 0.93 z-score; in experiment [1] it was 0.96 z-score; in experiment [2], 0.759 z-score; with RELB subunit;p50 subunit, 0.876 z-score. Moreover, the binding signal with RELB subunit;p52 subunit came out at 0.618 z-score; in experiment [3] it was 0.892 z-score; in experiment [4], 0.641 z-score.

Turning to GAGAGATTCCC, the binding signal came out at 1.47 z-score with RELARELA (p65 homodimer); 0.649 z-score with p50p50 homodimer; 0.325 z-score with p52p52 homodimer; 0.844 z-score in [1]; 0.545 z-score in [2]; 0.433 z-score in the experiment with RELB subunit;p50 subunit. Moreover, the binding signal with RELB subunit;p52 subunit is 0.292 z-score; in [3], 0.909 z-score; in experiment [4] it was 0.551 z-score.

For the sequence AAATTACTCCC, the binding signal in the experiment with RELARELA (p65 homodimer) was 0.447 z-score; with p50p50 homodimer, 0.204 z-score; in the experiment with p52p52 homodimer, -0.0753 z-score; in [1] it was 0.132 z-score; in [2] it was -0.25 z-score; with RELB subunit;p50 subunit, 0.146 z-score. Besides, the values for the binding signal (with RELB subunit;p52 subunit; in experiment [3]; in [4]) were -0.105 z-score, 0.213 z-score and -0.11 z-score, respectively.
